The text below walks through data of ChEMBL document CHEMBL1201862, “PubChem BioAssay data set” (2004).

Among all 54,000 […] or so, about 3,300 (6.1%) were called active. Rule as the data show it: active = GI50 up to about 1.1 µM and inactive = higher. A selection follows. Measured potencies and affinities stand elsewhere.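 The compound was tested at five concentrations on cells cultured in 96-well plates, with a 48-hour exposure period. GI50: concentration for 50% inhibition of growth.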

For this test, the system named is Malme-3M. The experiment in a line: NCI tumour cell line growth inhibition, 48 h.
As for “[Bis(aminomethyl)pentamethylenesilane]tetrachloropaltinum(IV), CHEMBL2146204”, the GI50 came to 1220 nM.

“[Bis(aminomethyl)tetramethylenesilane]dichloropaltinum(II), CHEMBL2146205”: the GI50 is 8590 nM.

Consider “[Bis(aminomethyl)dimethylsilane]tetrachloroplatinum(IV), CHEMBL2146190”, for which the GI50 turned out to be 2770 nM.

In the case of “[Bis(aminomethyl)tetramethylenesilane]tetrachloropaltinum(IV), CHEMBL2146189”, the GI50 is 1620 nM.

With “cis-Bis[[(trimethylsilyl)methyl]amino]tetrachloroplatinum(IV), CHEMBL2146191”, the GI50 was determined as 2250 nM.

On to “mu-(1,7-nanodiamine-N,N')bis-(cis-aminedichloroplatimum (II)), CHEMBL2146215”, for which the GI50 was determined as 2410 nM.

“[Bis(aminomethyl)diethylsilane]tetrachloroplatinum(IV), CHEMBL2146203” came in with a GI50 of 1220 nM.

Consider CISPLATIN, CHEMBL11359, for which the GI50 amounted to 1600 nM.

In turn, “[Bis(aminomethyl)ethylmethylsilane]tetrachloroplatinum(IV), CHEMBL2146192” came in with a GI50 of 2080 nM.

“[Bis(aminomethyl)pentamethylenesilane]dichloropaltinum(II), CHEMBL2146202” displayed a GI50 of 1540 nM.

Take “[Bis(aminomethyl)dimethylsilane]dichloroplatinum (II), CHEMBL2146201”: the GI50 was 17700 nM.
